Consider ten molecules from PubChem BioAssay (Tox21).

Records with an inconclusive call do not appear. Unmarked numbers belong to inactive results. Active and inactive are the calls of the source. Unless noted, calls follow the shape of the dose curve; as a rule, active = well fitted curve in the direction sought with a large enough effect in the repeat runs; inconclusive = weak or mixed curves; inactive = no such curve, though single readings can be large; an effect the other way counts as inactive or inconclusive.

A short description of test [1]: qHTS assay to identify small molecule antagonists of the glucocorticoid receptor (GR) signaling pathway - cell viability counter screen (AID 720693). Also: nearly all actives have a fitted effect of over 55% in size. For orientation: Quantitative high-throughput screening tests each substance at several concentrations.
The nature of test [2]: qHTS assay for identifying genotoxic compounds that show differential cytotoxicity against isogenic chicken DT40 cell lines with known DNA damage response pathways - wild type cell line (AID 743012). Also: nearly all actives have a fitted effect of over 60% in size. Also: potency is read from the fitted curve at half-maximal effect. An outline of the steps:
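Cells (DT40 wild type, 300/well) are treated with DMSO-dissolved compounds after a ~0.5 h pre-incubation and kept 40 h at 37 C/5% CO2. Viability is then measured by CellTiter-Glo luminescence following 30 min at room temperature.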

Test [3] in a line: qHTS assay for identifying genotoxic compounds that show differential cytotoxicity against isogenic chicken DT40 cell lines with known DNA damage response pathways - Rev3 mutant cell line (AID 743014). Also: nearly all actives have a fitted effect of over 55% in size. Also: potency is read from the fitted curve at half-maximal effect.
The nature of test [4]: qHTS assay for identifying genotoxic compounds that show differential cytotoxicity against isogenic chicken DT40 cell lines with known DNA damage response pathways - Rad54/Ku70 mutant cell line (AID 743015). Also: nearly all actives have a fitted effect of over 60% in size. Also: potency is read from the fitted curve at half-maximal effect.
Test [5] can be described thus: qHTS assay to identify small molecule antagonists of the androgen receptor (AR) signaling pathway - cell viability counter screen (AID 743033; also: nearly all actives have a fitted effect of over 45% in size).
The nature of test [6]: qHTS assay to identify small molecule antagonists of the androgen receptor (AR) signaling pathway using the MDA cell line - cell viability counter screen (AID 743041; also: nearly all actives have a fitted effect of over 45% in size). An outline of the steps: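 MDA-kb2 AR-luc cells (MMTV-luciferase, AR/GR responsive) treated with compounds plus R1881 agonist for 16 h at 37C. CellTiter-Fluor added at 15.5 h; fluorescence read after 30 min in the same wells.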

Test [7] in a line: qHTS assay to identify small molecule antagonists of the thyroid receptor (TR) signaling pathway (AID 743065). Also: nearly all actives have a fitted effect of over 55% in size. An outline of the steps: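 GH3.TRE-Luc rat pituitary cells (two TREs driving luciferase) were dosed with compound, then stimulated with 1 nM T3 (final) for 23.5 h at 37 C. ONE-Glo luminescence was the read-out, with CellTiter-Fluor fluorescence as the cytotoxicity counter-screen.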

In test [8] the test system is thyroid hormone receptor (rat, GH3 cells). As to the kind of experiment: qHTS assay to identify small molecule agonists of the thyroid receptor (TR) signaling pathway (AID 743066; calls by dose curve).
The target of test [9] is Estrogen receptor (Homo sapiens) (UniProt P03372). As to the kind of experiment: qHTS assay to identify small molecule antagonists of the estrogen receptor alpha (ER-alpha) signaling pathway (AID 743069; active = well fitted curve in the direction sought with a large enough effect in the signal ratio in the repeat runs, not every such curve was filed as active; the % refers to the signal ratio). An outline of the steps: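 HEK293 ER-alpha-UAS-bla GripTite cells, held overnight in 2% charcoal-stripped FBS, 5,000 cells/well, preincubated 4 h, then compound plus 17beta-estradiol for 18 h at 37C. Beta-lactamase read by LiveBLAzer B/G FRET substrate, 2 h at room temperature.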

The nature of test [10]: qHTS assay to identify small molecule antagonists of the estrogen receptor alpha (ER-alpha) signaling pathway - cell viability counter screen (AID 743074; calls by dose curve;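 also: HEK293 cells carrying ER-alpha-UAS-bla reporter stimulated with 17beta-estradiol; nearly all actives have a fitted effect of over 45% in size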).
Test [11] concerns the target Estrogen receptor (Homo sapiens) (UniProt P03372). Description: qHTS assay to identify small molecule agonists of the estrogen receptor alpha (ER-alpha) signaling pathway (AID 743075; calls by dose curve).
For test [12] the target is unchanged. As to the kind of experiment: qHTS assay to identify small molecule agonists of the estrogen receptor alpha (ER-alpha) signaling pathway using the BG1 cell line (AID 743079). Also: potency is read from the fitted curve at half-maximal effect. As to all read-outs here: nearly all actives have a fitted effect of over 20% in size. Particulars: BG1Luc4E2 cells, ERE-luciferase agonist, 22 h; for activation: at 70.3 µM (top of the series).
A short description of test [13]: qHTS assay to identify small molecule antagonists of the estrogen receptor alpha (ER-alpha) signaling pathway using the BG1 cell line (AID 743080; calls by dose curve;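 also: BG1 cells stimulated with 17beta-estradiol alongside compound; nearly all actives have a fitted effect of over 25% in size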). The method in brief: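 Luminescence from a 4×ERE-luciferase reporter in BG1-Luc-4E2 cells served as read-out. Cells, pre-cultured 5 days in stripped-serum phenol-red-free medium, were exposed to compound with 17beta-estradiol co-stimulation for 21.5 h at 37 C.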

Test [14] is described as follows: qHTS assay to identify small molecule antagonists of the estrogen receptor alpha (ER-alpha) signaling pathway using the BG1 cell line - cell viability counter screen (AID 743081).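 Also: compound given together with 17beta-estradiol as the ER stimulus; nearly all actives have a fitted effect of over 45% in size.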
Test [15] deals with Aromatase (Homo sapiens) (UniProt P11511). Description: qHTS assay to identify aromatase inhibitors (AID 743083). Also: nearly all actives have a fitted effect of over 55% in size. Also: potency is read from the fitted curve at half-maximal effect.
Test [16] can be described thus: qHTS assay to identify aromatase inhibitors - cell viability counter screen (AID 743084). Also: potency is read from the fitted curve at half-maximal effect.
Test [17] in a line: qHTS assay to identify small molecule antagonists of the thyroid receptor (TR) signaling pathway - cell viability counter screen (AID 743064). Also: nearly all actives have a fitted effect of over 50% in size. An outline of the steps:
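In-well cytotoxicity read by CellTiter-Fluor (30 min, 37 C) following 23.5 h exposure of GH3 cells bearing a TRE-luciferase sensor. Compounds were added alongside 1 nM (final) T3 to drive TR transactivation.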

In test [18] the target is Androgen receptor (Homo sapiens) (UniProt P10275). Description: qHTS assay to identify small molecule antagonists of the androgen receptor (AR) signaling pathway (AID 743035; active = well fitted inhibition curve with a large enough effect in the signal ratio in the repeat runs, not every such curve was filed as active; the % refers to the signal ratio). An outline of the steps:
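Antagonism is scored as loss of R1881-driven beta-lactamase reporter expression in HEK293 cells carrying the reporter under a UAS element, after 16 h co-treatment at 37C and a 2 h room-temperature FRET substrate read.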

The target is the same in test [19]. Description: qHTS assay to identify small molecule agonists of the androgen receptor (AR) signaling pathway (AID 743036; active = well fitted activation curve with a large enough effect in the signal ratio in the repeat runs, with a control signal flat, not every such curve was filed as active; the % refers to the signal ratio). An outline of the steps: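 Activation was read as beta-lactamase FRET signal from LiveBLAzer B/G substrate, added for 2 h at room temperature. Before that, GeneBLAzer AR-UAS-bla GripTite (HEK293) cells had 16 h compound exposure at 37C.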
Test [20] has the same target. Description: qHTS assay to identify small molecule antagonists of the androgen receptor (AR) signaling pathway using the MDA cell line (AID 743042; also: nearly all actives have a fitted effect of over 55% in size). An outline of the steps: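 MDA-kb2 breast carcinoma cells carrying MMTV-luciferase (AR/GR responsive) were co-treated with compounds and the agonist R1881 for 16 h at 37C. Inhibition read as ONE-Glo luminescence; CellTiter-Fluor fluorescence measured in parallel for cytotoxicity.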
% is scaled to controls: 0 for no effect and ±100 for the full control effect.

Sequence of Estrogen receptor (Homo sapiens) (P03372 whole entry, looked up): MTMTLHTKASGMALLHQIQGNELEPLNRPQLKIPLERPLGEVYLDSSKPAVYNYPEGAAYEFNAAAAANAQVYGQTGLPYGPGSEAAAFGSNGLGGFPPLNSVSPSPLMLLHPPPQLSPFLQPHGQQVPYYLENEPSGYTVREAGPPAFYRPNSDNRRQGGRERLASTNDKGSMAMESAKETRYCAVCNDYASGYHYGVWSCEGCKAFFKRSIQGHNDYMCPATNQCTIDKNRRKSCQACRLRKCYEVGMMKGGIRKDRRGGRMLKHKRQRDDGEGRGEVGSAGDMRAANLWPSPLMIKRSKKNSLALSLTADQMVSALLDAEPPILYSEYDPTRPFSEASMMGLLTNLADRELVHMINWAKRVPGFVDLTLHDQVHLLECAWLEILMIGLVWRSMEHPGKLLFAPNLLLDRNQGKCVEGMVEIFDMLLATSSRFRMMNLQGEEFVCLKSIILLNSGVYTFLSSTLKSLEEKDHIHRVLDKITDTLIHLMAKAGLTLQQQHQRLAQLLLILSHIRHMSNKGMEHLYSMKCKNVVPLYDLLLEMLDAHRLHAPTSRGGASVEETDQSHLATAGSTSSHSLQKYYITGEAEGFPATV
Sequence of Aromatase (Homo sapiens) (P11511 whole entry, looked up): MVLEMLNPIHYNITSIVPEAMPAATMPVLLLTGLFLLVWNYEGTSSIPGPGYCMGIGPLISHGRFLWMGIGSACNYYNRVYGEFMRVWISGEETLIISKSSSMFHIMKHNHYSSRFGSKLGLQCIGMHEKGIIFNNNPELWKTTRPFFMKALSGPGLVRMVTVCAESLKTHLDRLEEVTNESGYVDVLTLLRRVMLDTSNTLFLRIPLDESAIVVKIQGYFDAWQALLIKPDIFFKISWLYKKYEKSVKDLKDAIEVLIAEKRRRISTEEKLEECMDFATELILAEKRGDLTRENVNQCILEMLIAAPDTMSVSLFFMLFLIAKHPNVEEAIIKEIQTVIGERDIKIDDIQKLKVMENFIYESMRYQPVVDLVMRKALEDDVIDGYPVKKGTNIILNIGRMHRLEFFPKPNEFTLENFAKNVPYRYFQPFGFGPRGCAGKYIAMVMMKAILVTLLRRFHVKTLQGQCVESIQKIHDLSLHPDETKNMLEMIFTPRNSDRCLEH
Sequence of Androgen receptor (Homo sapiens) (P10275 whole entry, looked up): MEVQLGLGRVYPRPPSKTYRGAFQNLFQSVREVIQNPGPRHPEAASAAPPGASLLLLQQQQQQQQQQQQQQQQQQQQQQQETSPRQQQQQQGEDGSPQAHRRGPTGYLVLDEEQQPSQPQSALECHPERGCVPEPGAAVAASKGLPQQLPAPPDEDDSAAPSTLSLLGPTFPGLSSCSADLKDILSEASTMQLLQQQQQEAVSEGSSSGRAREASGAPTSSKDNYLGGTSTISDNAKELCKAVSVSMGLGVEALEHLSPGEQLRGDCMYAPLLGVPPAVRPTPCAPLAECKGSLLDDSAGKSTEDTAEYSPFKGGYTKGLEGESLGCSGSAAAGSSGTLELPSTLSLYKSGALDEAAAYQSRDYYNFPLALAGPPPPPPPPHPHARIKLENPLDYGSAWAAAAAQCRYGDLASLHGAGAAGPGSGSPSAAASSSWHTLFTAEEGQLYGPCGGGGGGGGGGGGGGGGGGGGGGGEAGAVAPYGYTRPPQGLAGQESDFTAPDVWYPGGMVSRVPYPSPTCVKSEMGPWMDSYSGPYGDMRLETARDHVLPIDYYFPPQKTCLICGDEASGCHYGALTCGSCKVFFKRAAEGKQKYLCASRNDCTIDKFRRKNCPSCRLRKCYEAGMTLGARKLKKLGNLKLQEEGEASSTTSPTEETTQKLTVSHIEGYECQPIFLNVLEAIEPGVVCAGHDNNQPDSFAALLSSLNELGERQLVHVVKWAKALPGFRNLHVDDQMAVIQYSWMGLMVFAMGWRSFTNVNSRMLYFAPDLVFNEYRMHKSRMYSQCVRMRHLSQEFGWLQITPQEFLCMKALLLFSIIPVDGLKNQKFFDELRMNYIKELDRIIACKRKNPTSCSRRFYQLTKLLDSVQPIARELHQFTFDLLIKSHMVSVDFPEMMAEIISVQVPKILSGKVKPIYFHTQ

As to `CC(O)CCl` (configuration not stated), the Potency entry in test [1], in test [2], in test [3], in [4], in [5] and in test [6] was “inactive” throughout. The Potency entry in test [7], in test [8], in test [9], in test [10], in test [11] and in [13] was “inactive” throughout. The Potency result in [14], in test [15] and in test [16] was “inactive” in each case. Besides, the activation in [12] is 8.02%.
For `C(COCC1CO1)OCC1CO1` (configuration not stated), the Potency entry in test [1], in test [5], in test [6], in test [8], in test [9] and in test [10] was “inactive” each time. Further, the Potency entry in [11], in [13], in test [14], in test [15] and in [16] was “inactive” in each case. Besides, the Potency is 6.86 µM (active) in [2] and 1.54 µM (active) in test [3]. The activation in test [12] is 0.393%.
For the molecule `CN(C)CCN(C)C`, the Potency entry in test [1], in [2], in test [3], in [5], in [6] and in test [7] was “inactive” each time. Moreover, the Potency entry in test [8], in test [10], in test [11], in test [13], in test [14] and in test [15] was “inactive” each time. Moreover, the Potency result in test [16] was “inactive”. Also, in test [12], the activation was 18.6%.
Turning to `ClCOCCl`, the Potency entry in test [1], in test [2], in [3], in [5], in [6] and in [17] was “inactive” throughout. In addition, the Potency entry in [8], in test [9], in [10], in test [11], in [13] and in test [14] was “inactive” each time. The Potency entry in test [15] and in test [16] was “inactive” in each case. Besides, the Potency in [12] is 61.4 µM (active).
`C=C(Cl)CSC(=S)N(CC)CC`: the Potency entry in test [1], in [5], in test [6], in [8], in test [10] and in [14] was “inactive” each time. For the same molecule, the Potency in test [2] is 33.5 µM (active); in test [3], 66.8 µM (active); in [4], 53 µM (active); in [15] it was 26.6 µM (active); in test [16], 18.8 µM (active).
`C[N+]1(C)CCCCC1`: the Potency result in test [1], in test [2], in [3], in [5], in [18] and in test [6] was “inactive” each time. Moreover, the Potency result in [20], in [7], in test [10], in test [14], in test [15] and in [16] was “inactive” each time. For the same molecule, the molecule was called inactive in test [19].
With `CCCCCCCCSC(=O)Oc1cc(Cl)nnc1-c1ccccc1`, the Potency result in test [1], in [5], in [6], in test [17], in test [8] and in [10] was “inactive” in each case. Moreover, the Potency entry in test [11], in test [13], in [14], in test [15] and in test [16] was “inactive” each time. Further, the Potency in test [2] and in test [3] was 54.5 µM (active) each time. Further, the activation in test [12] was 3.18%.
`C=CCCC#N`: the Potency entry in test [1], in test [2], in [3], in [4], in test [5] and in [17] was “inactive” in each case. In addition, the Potency entry in test [7], in test [8], in test [9], in [10], in test [11] and in test [13] was “inactive” each time. Also, the Potency result in test [14], in test [15] and in test [16] was “inactive” in each case. Further, in test [12], the activation was -1.77%.
For the molecule `CON(C)C(=O)Nc1ccc(Br)cc1`, the Potency entry in test [1], in test [2], in test [3], in [4], in [5] and in [6] was “inactive” in each case. Also, the Potency result in test [7], in test [8], in test [10], in test [14], in [15] and in [16] was “inactive” in each case.
On to `CC(C)c1ccc(O)cc1`, for which the Potency entry in test [1], in test [2], in test [3], in test [5], in test [6] and in [17] was “inactive” in each case. Further, the Potency result in test [7], in test [8], in test [10], in test [14], in test [15] and in test [16] was “inactive” each time.
